Laboratory results from PubChem BioAssay AID1224864 (Chung Lab, Department of Pediatrics, Emory University, 2016).
In all, about 2,000 compounds went through this assay and about 20 (1%) were called active. No rule for the calls is given here. Only a selection was taken, and actives are over-represented in it overall.

What follows are compounds tested against Cystic fibrosis transmembrane conductance regulator (Homo sapiens) (UniProt P13569) (assay: correctors of F508del-CFTR surface localization, primary screen, imaging, HeLa, high-content microscopy, immunofluorescence (AID 1224864;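 also: HeLa cells stably expressing F508del-CFTR stained with 3G11 antibody against NBD1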;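 as to plasma membrane CFTR intensity: mean immunofluorescence in a thin cell-margin band taken as plasma membrane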)). Settings: PM immunofluorescence imaging, 24 h, at 10 µM, stronger effect = higher value, relative to vehicle wells set at 100; total CFTR intensity: measured here: total cellular F508del-CFTR signal.
Chain of Cystic fibrosis transmembrane conductance regulator (Homo sapiens) (P13569 whole entry, looked up, stated change not applied): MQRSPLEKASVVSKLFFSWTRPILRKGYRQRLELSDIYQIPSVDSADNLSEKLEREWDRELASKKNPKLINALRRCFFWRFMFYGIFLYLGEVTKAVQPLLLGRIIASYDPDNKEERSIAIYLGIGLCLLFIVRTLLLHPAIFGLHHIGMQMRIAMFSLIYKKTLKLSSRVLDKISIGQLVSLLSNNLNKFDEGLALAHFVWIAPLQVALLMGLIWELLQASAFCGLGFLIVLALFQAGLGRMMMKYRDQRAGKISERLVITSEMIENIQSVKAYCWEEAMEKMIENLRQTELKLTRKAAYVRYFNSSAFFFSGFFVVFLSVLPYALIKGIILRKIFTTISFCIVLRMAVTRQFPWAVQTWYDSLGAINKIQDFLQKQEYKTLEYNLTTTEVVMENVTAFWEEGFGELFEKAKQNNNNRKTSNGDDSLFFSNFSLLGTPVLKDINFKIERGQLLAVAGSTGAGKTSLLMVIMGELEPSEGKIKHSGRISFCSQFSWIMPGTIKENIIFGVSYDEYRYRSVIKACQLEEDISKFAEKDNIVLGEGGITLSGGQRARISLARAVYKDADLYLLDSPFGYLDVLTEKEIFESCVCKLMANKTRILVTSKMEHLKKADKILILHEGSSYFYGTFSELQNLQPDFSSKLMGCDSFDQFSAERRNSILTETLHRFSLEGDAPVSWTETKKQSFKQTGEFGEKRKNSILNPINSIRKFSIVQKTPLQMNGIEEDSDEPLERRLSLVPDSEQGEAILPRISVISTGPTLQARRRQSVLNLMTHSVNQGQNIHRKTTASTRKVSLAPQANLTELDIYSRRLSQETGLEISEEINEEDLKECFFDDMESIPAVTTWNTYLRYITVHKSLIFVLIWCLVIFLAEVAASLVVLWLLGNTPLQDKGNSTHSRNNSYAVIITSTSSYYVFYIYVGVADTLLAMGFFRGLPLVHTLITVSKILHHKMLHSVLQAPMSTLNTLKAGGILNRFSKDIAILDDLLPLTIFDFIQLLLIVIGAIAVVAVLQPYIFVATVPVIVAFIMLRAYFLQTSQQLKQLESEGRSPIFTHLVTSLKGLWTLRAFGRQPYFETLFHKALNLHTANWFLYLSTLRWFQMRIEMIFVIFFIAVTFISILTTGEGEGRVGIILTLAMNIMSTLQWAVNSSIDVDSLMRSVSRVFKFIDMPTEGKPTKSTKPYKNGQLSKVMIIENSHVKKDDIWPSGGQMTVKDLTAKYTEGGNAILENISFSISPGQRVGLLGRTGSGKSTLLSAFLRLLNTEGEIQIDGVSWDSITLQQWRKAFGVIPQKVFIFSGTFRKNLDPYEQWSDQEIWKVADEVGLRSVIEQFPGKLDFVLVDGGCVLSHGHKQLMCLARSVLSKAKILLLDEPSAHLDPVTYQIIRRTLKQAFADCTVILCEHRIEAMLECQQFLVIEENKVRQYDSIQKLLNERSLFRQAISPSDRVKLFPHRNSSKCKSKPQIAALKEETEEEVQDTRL

Q: What does the source list for `Cc1ccc2c(c1)c1c(n2C)C(=O)CCC1`?
A: plasma membrane CFTR intensity: 76% (inactive); total CFTR intensity: 75%

Q: With `COC(=O)CN1CC(=O)N(c2ccccc2)C1=S` as the compound, how does the plasma membrane CFTR intensity read?
A: 83% (inactive)

Q: What about the total CFTR intensity of the same compound?
A: 81%

Q: For `CNC[C@H](O)c1cccc(O)c1`, which plasma membrane CFTR intensity is on record?
A: 92% (inactive)

Q: What about the total CFTR intensity of the same compound?
A: 96%

Q: With `Cn1nc(-c2ccc(Cl)cc2)nc2c(=O)n(C)c(=O)nc1-2` as the compound, how does the plasma membrane CFTR intensity read?
A: 84% (inactive)

Q: What about the total CFTR intensity of the same compound?
A: 86%

Q: With `O=C1CC(c2ccc(OCCCCCOc3ccc(C4CC(=O)NC4=O)cc3)cc2)C(=O)N1` (configuration not stated) as the compound, how does the plasma membrane CFTR intensity read?
A: 96% (inactive)

Q: What about the total CFTR intensity of the same compound?
A: 95%

Q: What does the source list for `O=C(CN1C(=O)c2ccccc2C1=O)Nc1cccc([N+](=O)[O-])c1`?
A: plasma membrane CFTR intensity: 90% (inactive); total CFTR intensity: 91%

Q: What does the source list for `C[C@]12CC[C@@H]3c4ccc(O)cc4CC[C@H]3[C@@H]1CC[C@@H]2OC(=O)CCC(=O)O`?
A: plasma membrane CFTR intensity: 78% (inactive); total CFTR intensity: 84%

Q: Which plasma membrane CFTR intensity does the source give for `COc1ccc2c(c1OC)C(=O)OC2C1c2c(cc3c(c2OC)OCO3)CCN1C` (configuration not stated) here?
A: 138% (active)

Q: What about the total CFTR intensity of the same compound?
A: 128%

Q: What does the source list for `CN(C)c1ccc(CNCCC(Cc2ccccc2)c2ccco2)cc1` (configuration not stated)?
A: plasma membrane CFTR intensity: 50% (inactive); total CFTR intensity: 41%

Q: What does the source list for `CC(=O)[C@@H]1[C@@H](C(=O)c2ccc(C)cc2)[C@]2(C(=O)Nc3ccccc32)[C@H]2C=Cc3cc(F)ccc3N12`?
A: plasma membrane CFTR intensity: 77% (inactive); total CFTR intensity: 114%

Q: Which plasma membrane CFTR intensity does the source give for `COc1ccc(CCNC(=S)NC(=O)/C=C/c2ccc(C)cc2)cc1OC` here?
A: 82% (inactive)

Q: What about the total CFTR intensity of the same compound?
A: 81%

Q: What does the source list for `O=C(CN1C(=O)c2ccccc2S1(=O)=O)Nc1ccccc1`?
A: plasma membrane CFTR intensity: 84% (inactive); total CFTR intensity: 82%

Q: Which results are given for `O=C(N/N=C\c1cc([N+](=O)[O-])ccc1N1CCOCC1)c1ccccn1`?
A: plasma membrane CFTR intensity: 79% (inactive); total CFTR intensity: 75%

Q: `CCN(CC)CCOC(=O)C1(C2CCCCC2)CCCCC1` was tested. Which plasma membrane CFTR intensity did it give?
A: 120% (active)

Q: What about the total CFTR intensity of the same compound?
A: 123%

Q: With `CC[N+]1(C)CC2CCC(C)(C1)C2(C)C` (configuration not stated) as the compound, how does the plasma membrane CFTR intensity read?
A: 72% (inactive)

Q: And the total CFTR intensity?
A: 75%

Q: For `CC(C)COC(=O)C1C(=O)CC(C)(O)C(C(=O)OCC(C)C)C1c1cccnc1` (configuration not stated), which plasma membrane CFTR intensity is on record?
A: 93% (inactive)

Q: What about the total CFTR intensity of the same compound?
A: 100%

Q: How did the plasma membrane CFTR intensity turn out when `C=C(C)COc1ccc(-c2nc(N)ncc2-c2ccc(OC)cc2)c(O)c1` was run?
A: 82% (inactive)

Q: What about the total CFTR intensity of the same compound?
A: 81%

Q: How did the plasma membrane CFTR intensity turn out when `COc1ccc(/C=N\NC(=O)CCc2c(C)n[nH]c2C)c(OC)c1OC` was run?
A: 82% (inactive)

Q: What about the total CFTR intensity of the same compound?
A: 77%

Q: Which plasma membrane CFTR intensity does the source give for `CC(C)CN(C)Cc1c(C(=O)N2CCc3ccccc3C2)nc2ccc(Cl)cn12` here?
A: 77% (inactive)

Q: And the total CFTR intensity?
A: 81%

Q: With `CC(=O)Nc1ccc(S(=O)(=O)c2ccc(N)cc2)cc1` as the compound, how does the plasma membrane CFTR intensity read?
A: 97% (inactive)

Q: What about the total CFTR intensity of the same compound?
A: 95%

Q: How did the plasma membrane CFTR intensity turn out when `CCC(CO)NCCNC(CC)CO` (configuration not stated) was run?
A: 86% (inactive)

Q: And the total CFTR intensity?
A: 88%

Q: `CC(C)Cc1nc(NCCN2CCOCC2)c(C#N)c2c1COC(C)(C)C2` was tested. Which plasma membrane CFTR intensity did it give?
A: 96% (inactive)

Q: What about the total CFTR intensity of the same compound?
A: 92%

Q: For `O=C(Oc1ccc2c3c(c(=O)oc2c1)CCCC3)c1ccco1`, which plasma membrane CFTR intensity is on record?
A: 89% (inactive)

Q: And the total CFTR intensity?
A: 85%

Q: Which plasma membrane CFTR intensity does the source give for `C/C(=N\N=C1/NC(=O)C(CC(=O)Nc2ccc(Cl)cc2)S1)c1ccco1` (configuration not stated) here?
A: 81% (inactive)

Q: What about the total CFTR intensity of the same compound?
A: 80%

Q: What does the source list for `Cc1cccc(CN2CCN(C(c3ccccc3)c3ccc(Cl)cc3)CC2)c1` (configuration not stated)?
A: plasma membrane CFTR intensity: 92% (inactive); total CFTR intensity: 107%

Q: With `COc1cc(C(=O)OCCCN(C)C)cc(OC)c1OC` as the compound, how does the plasma membrane CFTR intensity read?
A: 89% (inactive)

Q: And the total CFTR intensity?
A: 84%
